Reference: PubChem BioAssay (NCI)
This is part of a sample that, as a whole, favours compounds with a hit. Of some 83,000 tested, about 20% had one in any assay.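 Assay: single dose, 48 h. Readout: percent growth (0 = no net growth; negative = cell death). Active: <10.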 Calls of active or inactive are those of the source.

Legend:
Experiment in all cases: NCI-60 one-dose screen, 48 h (100 = growth as untreated, 0 = no growth, -100 = all killed)
Conditions in all cases: 10 µM unless noted
SK-MEL-2 melanoma = tested on: SK-MEL-2 melanoma
EKVX NSCLC = tested on: EKVX NSCLC
SN12C renal = tested on: SN12C renal
UO-31 renal = tested on: UO-31 renal
TK-10 renal = tested on: TK-10 renal
ACHN renal = tested on: ACHN renal
CAKI-1 renal = tested on: CAKI-1 renal
CCRF-CEM leukemia = tested on: CCRF-CEM leukemia
MOLT-4 leukemia = tested on: MOLT-4 leukemia
SR leukemia = tested on: SR leukemia
RPMI-8226 leukemia = tested on: RPMI-8226 leukemia
OVCAR-8 ovarian = tested on: OVCAR-8 ovarian
OVCAR-5 ovarian = tested on: OVCAR-5 ovarian
OVCAR-4 ovarian = tested on: OVCAR-4 ovarian
SK-OV-3 ovarian = tested on: SK-OV-3 ovarian
IGROV1 ovarian = tested on: IGROV1 ovarian
OVCAR-3 ovarian = tested on: OVCAR-3 ovarian
HS 578T breast = tested on: HS 578T breast
NCI/ADR-RES ovarian = tested on: NCI/ADR-RES ovarian
A498 renal = tested on: A498 renal

Measured: growth

Cc1ccc(-n2cc(/C=N/NC(=O)c3ccncc3)c(-c3ccc(S(C)(=O)=O)cc3)n2)cc1
inactive: SK-MEL-2 melanoma 97.7% | EKVX NSCLC 95.2% | SN12C renal 89.4% | UO-31 renal 80.4% | TK-10 renal 118% | ACHN renal 98% | CAKI-1 renal 90.2% | CCRF-CEM leukemia 84% | MOLT-4 leukemia 70.4% | SR leukemia 63.5% | RPMI-8226 leukemia 96.5% | OVCAR-8 ovarian 98.7% | OVCAR-5 ovarian 103% | OVCAR-4 ovarian 102% | SK-OV-3 ovarian 96.1% | IGROV1 ovarian 77.8% | OVCAR-3 ovarian 82.3% | HS 578T breast 90.3% | NCI/ADR-RES ovarian 51.7%

COc1ccc(N2CCN(C3=C(Cl)C(=O)C(C)=C(C)C3=O)CC2)cc1
inactive: SK-MEL-2 melanoma 106% | EKVX NSCLC 116% | SN12C renal 99.3% | UO-31 renal 91.4% | TK-10 renal 123% | ACHN renal 104% | CAKI-1 renal 91.9% | CCRF-CEM leukemia 26.1% | MOLT-4 leukemia 53.7% | SR leukemia 78.6% | RPMI-8226 leukemia 89.4% | OVCAR-8 ovarian 100% | OVCAR-5 ovarian 110% | OVCAR-4 ovarian 99.7% | SK-OV-3 ovarian 96.7% | IGROV1 ovarian 103% | OVCAR-3 ovarian 113% | HS 578T breast 103% | NCI/ADR-RES ovarian 101%

CC(=O)c1ccc(Nc2nc(SCC(C)C)nc(-c3ccc(F)cc3)c2C#N)cc1
inactive: SK-MEL-2 melanoma 109% | EKVX NSCLC 114% | SN12C renal 110% | UO-31 renal 115% | TK-10 renal 123% | ACHN renal 104% | CAKI-1 renal 115% | CCRF-CEM leukemia 107% | MOLT-4 leukemia 107% | SR leukemia 102% | RPMI-8226 leukemia 118% | OVCAR-8 ovarian 101% | OVCAR-5 ovarian 113% | OVCAR-4 ovarian 115% | SK-OV-3 ovarian 114% | IGROV1 ovarian 111% | OVCAR-3 ovarian 115% | HS 578T breast 122% | NCI/ADR-RES ovarian 110%

CN1CCN(Cc2ccc(NC(=O)c3cncc(C#Cc4cnc5ccc(OCC(C)(C)O)nn45)c3)cc2C(F)(F)F)CC1
inactive: NCI/ADR-RES ovarian 33.9%
active: SK-MEL-2 melanoma -80.4% | EKVX NSCLC -31.2% | SN12C renal 2.45% | UO-31 renal -87.9% | TK-10 renal -18.5% | ACHN renal -33.3% | A498 renal -84.1% | CCRF-CEM leukemia 6.09% | MOLT-4 leukemia 5.42% | SR leukemia -7.52% | RPMI-8226 leukemia -27.6% | OVCAR-8 ovarian 6.58% | OVCAR-5 ovarian -3.05% | OVCAR-4 ovarian -2.05% | SK-OV-3 ovarian -13.3% | IGROV1 ovarian -17.3% | OVCAR-3 ovarian -56.5% | HS 578T breast -36.9%

CCN1CCN(C(=O)[C@]23CCC(C)(C)C[C@H]2C2=CC[C@@H]4[C@@]5(C)Cc6c([nH]c7ccccc67)C(C)(C)[C@@H]5CC[C@@]4(C)[C@]2(C)CC3)CC1
inactive: SK-MEL-2 melanoma 104% | EKVX NSCLC 90% | SN12C renal 81.7% | UO-31 renal 75.8% | TK-10 renal 119% | ACHN renal 85% | CAKI-1 renal 65% | CCRF-CEM leukemia 80% | RPMI-8226 leukemia 84.9% | OVCAR-8 ovarian 91.8% | OVCAR-5 ovarian 80.1% | OVCAR-4 ovarian 99.7% | SK-OV-3 ovarian 106% | IGROV1 ovarian 88.7% | OVCAR-3 ovarian 106% | HS 578T breast 87.1% | NCI/ADR-RES ovarian 87%

COC(=O)C[Se]C(=O)Cc1c(C)n(C(=O)c2ccc(Cl)cc2)c2ccc(OC)cc12
inactive: SK-MEL-2 melanoma 86.8% | EKVX NSCLC 15.1% | SN12C renal 57.1% | TK-10 renal 70.6% | ACHN renal 53.2% | A498 renal 70.6% | CCRF-CEM leukemia 50.1% | MOLT-4 leukemia 67.1% | SR leukemia 16.4% | RPMI-8226 leukemia 90.8% | OVCAR-8 ovarian 41.4% | OVCAR-5 ovarian 15.4% | OVCAR-4 ovarian 40.6% | SK-OV-3 ovarian 118% | IGROV1 ovarian 16.8% | OVCAR-3 ovarian 44.7% | HS 578T breast 29.8%
active: UO-31 renal 9.87%

O=C(NNc1nc2cc(F)c(F)cc2n2c(CN3CC4CNCC4C3)ccc12)c1cnccn1 (centres undefined)
active: CCRF-CEM leukemia 9.82% | MOLT-4 leukemia 7%
inactive: SK-MEL-2 melanoma 29.2% | EKVX NSCLC 19.5% | SN12C renal 22.1% | UO-31 renal 14.1% | TK-10 renal 33.4% | ACHN renal 15% | A498 renal 35.1% | SR leukemia 12% | RPMI-8226 leukemia 20.4% | OVCAR-8 ovarian 13.8% | OVCAR-5 ovarian 42.7% | OVCAR-4 ovarian 22.8% | SK-OV-3 ovarian 13.3% | IGROV1 ovarian 14.5% | OVCAR-3 ovarian 35.9% | HS 578T breast 72.7% | NCI/ADR-RES ovarian 56.7%

COc1cccc2cc(-c3cc4ccccc4[nH]3)/c(=N\NC(=O)c3ccc(Cl)cc3)oc12
active: OVCAR-4 ovarian 9.76%
inactive: SK-MEL-2 melanoma 68.3% | EKVX NSCLC 33.8% | SN12C renal 43% | UO-31 renal 28% | TK-10 renal 46.7% | ACHN renal 17.3% | CAKI-1 renal 30.7% | CCRF-CEM leukemia 16.6% | MOLT-4 leukemia 15.5% | SR leukemia 25.7% | OVCAR-8 ovarian 20.7% | OVCAR-5 ovarian 49.2% | SK-OV-3 ovarian 39.5% | IGROV1 ovarian 26.3% | OVCAR-3 ovarian 14.7% | HS 578T breast 77% | NCI/ADR-RES ovarian 13.3%

COc1ccc(/C=C(/C)c2ccc3ccc(OC)cc3[o+]2)c(O)c1
inactive: SK-MEL-2 melanoma 94.3% | EKVX NSCLC 55.8% | SN12C renal 85.5% | UO-31 renal 69.4% | TK-10 renal 174% | ACHN renal 70.2% | A498 renal 110% | CCRF-CEM leukemia 11.2% | MOLT-4 leukemia 34.7% | SR leukemia 14.9% | RPMI-8226 leukemia 58.4% | OVCAR-8 ovarian 80.5% | OVCAR-5 ovarian 98.5% | OVCAR-4 ovarian 84.5% | SK-OV-3 ovarian 98.6% | IGROV1 ovarian 58% | OVCAR-3 ovarian 35.1% | HS 578T breast 98.7% | NCI/ADR-RES ovarian 45.3%

C=CCOc1cccc(/C=C2\SC(=S)N(C3CC(=O)N(c4ccc(Br)cc4)C3=O)C2=O)c1 (centres undefined)
inactive: SK-MEL-2 melanoma 117% | EKVX NSCLC 105% | SN12C renal 92.8% | UO-31 renal 89.6% | TK-10 renal 126% | ACHN renal 94.8% | CAKI-1 renal 104% | CCRF-CEM leukemia 96.7% | MOLT-4 leukemia 105% | RPMI-8226 leukemia 96.4% | OVCAR-8 ovarian 99.9% | OVCAR-5 ovarian 108% | OVCAR-4 ovarian 109% | SK-OV-3 ovarian 88% | IGROV1 ovarian 103% | OVCAR-3 ovarian 108% | HS 578T breast 106% | NCI/ADR-RES ovarian 99.9%

C=C(C)[C@@H]1CC[C@]2(COC)CC[C@]3(C)[C@H](CC[C@@H]4[C@@]5(C)CCCNC(C)(C)[C@@H]5CC[C@]43C)[C@@H]12
inactive: SK-MEL-2 melanoma 84.6% | EKVX NSCLC 53.9% | SN12C renal 73.6% | UO-31 renal 60.8% | TK-10 renal 79.6% | ACHN renal 67% | CAKI-1 renal 19% | OVCAR-8 ovarian 79.2% | OVCAR-5 ovarian 75.5% | OVCAR-4 ovarian 28.7% | SK-OV-3 ovarian 102% | IGROV1 ovarian 37.2% | OVCAR-3 ovarian 80.9% | HS 578T breast 37.8% | NCI/ADR-RES ovarian 51.3%
active: CCRF-CEM leukemia -10.1% | MOLT-4 leukemia -32.3% | SR leukemia -54.9% | RPMI-8226 leukemia -36.8%

COc1cc2nc(Cl)nc(Nc3cccc(C4=Nc5c(N)nc(N)nc5NC(c5ccc(Cl)cc5)C4)c3)c2cc1OC (centres undefined)
active: CCRF-CEM leukemia 3.94% | SR leukemia -8.05% | RPMI-8226 leukemia -18.9%
inactive: SK-MEL-2 melanoma 76.9% | EKVX NSCLC 95.3% | SN12C renal 73.7% | UO-31 renal 89.9% | TK-10 renal 115% | ACHN renal 102% | CAKI-1 renal 86.8% | MOLT-4 leukemia 10% | OVCAR-8 ovarian 29.1% | OVCAR-5 ovarian 114% | OVCAR-4 ovarian 101% | SK-OV-3 ovarian 124% | IGROV1 ovarian 87.9% | HS 578T breast 88.6% | NCI/ADR-RES ovarian 80.1%

Cc1ccc(C2=Nn3c(nnc3-c3ccccc3)SC2)cc1
active: SK-MEL-2 melanoma -14.8%
inactive: EKVX NSCLC 39.3% | SN12C renal 47.5% | UO-31 renal 43.1% | TK-10 renal 48.3% | ACHN renal 52.1% | CAKI-1 renal 34.4% | CCRF-CEM leukemia 23.6% | MOLT-4 leukemia 44.4% | SR leukemia 14% | RPMI-8226 leukemia 23.1% | OVCAR-8 ovarian 25.9% | OVCAR-5 ovarian 62.9% | OVCAR-4 ovarian 67.3% | SK-OV-3 ovarian 24.7% | IGROV1 ovarian 49.5% | HS 578T breast 19.6% | NCI/ADR-RES ovarian 14.1%

O=C(Nc1cccc(Cl)c1)Nc1nc2ccc([N+](=O)[O-])cc2o1
active: SK-MEL-2 melanoma 3.62% | TK-10 renal 8.49% | MOLT-4 leukemia 9.15% | OVCAR-8 ovarian 6.36% | OVCAR-4 ovarian -3.53% | OVCAR-3 ovarian -13.9%
inactive: EKVX NSCLC 16.7% | SN12C renal 16.8% | UO-31 renal 24% | ACHN renal 23% | CAKI-1 renal 15.8% | CCRF-CEM leukemia 10.5% | SR leukemia 50.8% | OVCAR-5 ovarian 47.7% | SK-OV-3 ovarian 12.9% | IGROV1 ovarian 20.8% | HS 578T breast 36.4% | NCI/ADR-RES ovarian 10.4%

O=S(=O)(Nc1ccc(I)cc1Cl)c1ccc(-c2cnc(C3CC3)o2)cc1
inactive: SK-MEL-2 melanoma 71.6% | EKVX NSCLC 54.2% | SN12C renal 42.5% | UO-31 renal 50.9% | TK-10 renal 89.3% | ACHN renal 49.2% | CAKI-1 renal 39.1% | CCRF-CEM leukemia 25.2% | MOLT-4 leukemia 45% | SR leukemia 34.5% | OVCAR-8 ovarian 62.2% | OVCAR-5 ovarian 75.4% | OVCAR-4 ovarian 67% | SK-OV-3 ovarian 57.8% | IGROV1 ovarian 43.2% | HS 578T breast 17.3% | NCI/ADR-RES ovarian 28.1%
active: OVCAR-3 ovarian -10.4%

CCOC(=O)c1c(NC(=O)c2ccccc2C(F)(F)F)sc2c1CCC(=O)C2
inactive: SK-MEL-2 melanoma 91.2% | EKVX NSCLC 32.2% | SN12C renal 25.8% | TK-10 renal 91.1% | CAKI-1 renal 21.1% | CCRF-CEM leukemia 10.3% | MOLT-4 leukemia 94.2% | SR leukemia 24.2% | OVCAR-8 ovarian 37.9% | OVCAR-5 ovarian 21% | OVCAR-4 ovarian 16.7% | SK-OV-3 ovarian 99.7% | IGROV1 ovarian 29% | OVCAR-3 ovarian 12.4% | NCI/ADR-RES ovarian 10.7%
active: UO-31 renal -1.08% | ACHN renal 6.88% | RPMI-8226 leukemia -6.12%
